Assay results: PubChem BioAssay (NCI)
This is part of a sample that, as a whole, favours compounds with a hit. Of some 79,000 tested, about 15% had one in any assay. Active and inactive are the calls of the source. Rule as the data show it: active = growth inhibition above about 70%; inactive = the rest.

Key:
[1] = NCI Yeast Anticancer Drug Screen. Data for the rad52 strain (AID 147);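 also: 0% = growth of vehicle-treated control cultures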; conditions: S. cerevisiae rad52 mutant growth inhibition, active compounds read high
Procedure, shortened: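 DNA repair-defective yeast; compound exposure; growth scored against vehicle controls.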

[2] = NCI Yeast Anticancer Drug Screen. Data for the wt1 strain (AID 149);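 also: 0% = growth of vehicle-treated wt1 cultures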; conditions: S. cerevisiae wt1 strain (SPY 50644) growth inhibition, active compounds read high
Procedure, shortened: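 The wt1 strain was treated with compounds, and growth was compared with vehicle-treated cultures to give inhibition.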

[3] = NCI Yeast Anticancer Drug Screen. Data for the rad50EPP+ strain (AID 151);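 also: 0% = growth of vehicle-treated control cultures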; conditions: S. cerevisiae rad50 mutant strain, active compounds read high
Procedure, shortened: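 rad50EPP+ yeast treated with test compounds. Readout: growth vs vehicle control.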

[4] = NCI Yeast Anticancer Drug Screen. Data for the rad50 strain (AID 155);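 also: 0% = growth of vehicle-only cultures of the same strain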; conditions: S. cerevisiae rad50 strain growth inhibition, active compounds read high
Procedure, shortened: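 Cells are treated with compound, grown, and their growth is then scored against vehicle-only cultures of the same repair-deficient yeast strain.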

[5] = NCI Yeast Anticancer Drug Screen. Data for the mec2-1 strain (AID 157); conditions: S. cerevisiae mec2-1 strain, active compounds read high
Procedure, shortened: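 Growth inhibition is read against vehicle-treated controls after compound exposure of the mec2-1 yeast strain, which is defective in DNA damage repair or cell cycle control.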

[6] = NCI Yeast Anticancer Drug Screen. Data for the sgs1 mgt1 strain (AID 161);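 also: 0% = growth of cultures given vehicle only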; conditions: S. cerevisiae sgs1 mgt1 strain, active compounds read high
Procedure, shortened: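 Percent growth inhibition was derived by comparing compound-exposed mutant yeast with vehicle-exposed cultures. The strain carries alterations in DNA damage repair.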

[7] = NCI Yeast Anticancer Drug Screen. Data for the CLN2oe strain (AID 163);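 also: 0% = growth of vehicle-only control cultures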; conditions: S. cerevisiae CLN2oe strain, active compounds read high
Procedure, shortened: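 Compound-treated yeast; growth vs vehicle ctrl = % inhibition. Genetically altered strain (cell-cycle control).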

[8] = NCI Yeast Anticancer Drug Screen. Data for the cln2 rad14 strain (AID 165);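 also: 0% = growth equal to vehicle treated cultures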; conditions: S. cerevisiae cln2 rad14 strain, active compounds read high
Procedure, shortened: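 Growth inhibition, relative to vehicle-treated controls, is the read-out. The test organism is a yeast strain with defined genetic alterations, cln2 rad14.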

[9] = NCI Yeast Anticancer Drug Screen. Data for the bub3 strain (AID 167); conditions: S. cerevisiae bub3 mutant strain, active compounds read high
Procedure, shortened: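 Part of a panel of yeast mutants defective in DNA damage repair or cell cycle regulation. Each strain is grown with compound, and inhibition is calculated relative to solvent-treated cultures.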

[10] = NCI Yeast Anticancer Drug Screen. Data for the wt2 strain (AID 169);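 also: 0% = growth of vehicle-treated yeast cultures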; conditions: S. cerevisiae wt2 strain growth inhibition, active compounds read high
Procedure, shortened: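 Compound exposure of yeast; growth compared with vehicle controls; inhibition reported.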

[11] = NCI Yeast Anticancer Drug Screen. Data for the mlh1 strain (AID 171);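 also: 0% = growth of vehicle-treated control cultures of the same strain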; conditions: S. cerevisiae mlh1 strain growth inhibition, active compounds read high
Procedure, shortened: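 Compounds are applied to a genetically altered yeast strain, and its growth is compared with that of vehicle-treated cultures to give percent inhibition.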

[12] = at 5.0 µM (retest, dose inferred, filed as 0.5)
[13] = at 50.0 µM (retest, dose inferred, filed as 5.0)

Measured: growth inhibition

Cc1ccc2nc(-c3cccc([N+](=O)[O-])c3)oc(=O)c2c1
active: [5]; [13] 75% | [9]; [13] 75%
inactive: [1]; at 1.2 µM 3% | [1]; at 3.7 µM 6% | [1]; at 11.0 µM 1% | [1]; at 33.0 µM -4% | [1]; at 100.0 µM -10% | [2]; at 1.2 µM -7% | [2]; at 3.7 µM -3% | [2]; at 11.0 µM -6% | [2]; at 33.0 µM -15% | [2]; at 100.0 µM -20% | [3]; at 1.2 µM -12% | [3]; at 3.7 µM 12% | [3]; at 11.0 µM 18% | [3]; at 33.0 µM 15% | [3]; at 100.0 µM 27% | [4]; at 1.2 µM -21% | [4]; at 3.7 µM -19% | [4]; [12] 31% | [4]; at 11.0 µM -34% | [4]; at 33.0 µM -31% | [4]; [13] 62% | [4]; at 50.0 µM 14.2% | [4]; at 100.0 µM -30% | [5]; at 1.2 µM -57% | [5]; at 3.7 µM -57% | [5]; [12] 39% | [5]; at 11.0 µM -62% | [5]; at 33.0 µM -53% | [5]; at 50.0 µM 11.8% | [5]; at 100.0 µM -70% | [6]; [12] -14% | [6]; [13] 33% | [6]; at 50.0 µM 27.6% | [7]; at 1.2 µM 15% | [7]; at 3.7 µM 22% | [7]; at 11.0 µM 20% | [7]; at 33.0 µM 9% | [7]; at 100.0 µM 8% | [8]; [12] 43% | [8]; [13] 59% | [8]; at 50.0 µM 13.2% | [9]; at 1.2 µM -23% | [9]; at 3.7 µM -23% | [9]; [12] 33% | [9]; at 11.0 µM -24% | [9]; at 33.0 µM -5% | [9]; at 50.0 µM 53.7% | [9]; at 100.0 µM -36% | [10]; at 1.2 µM -22% | [10]; at 3.7 µM -19% | [10]; at 11.0 µM -26% | [10]; at 33.0 µM -32% | [10]; at 100.0 µM -24% | [11]; at 1.2 µM -6% | [11]; at 3.7 µM -2% | [11]; at 11.0 µM -17% | [11]; at 33.0 µM -17% | [11]; at 100.0 µM -14%
